The results in this text go back to PubChem BioAssay (NCATS).

The structures appear in SMILES notation. Inconclusive results are not listed. A number with no mark means an inactive call. Calls of active or inactive are those of the source. Calls come from the whole dose curve; as a rule, active = well fitted curve in the direction sought with a large enough effect; inconclusive = small, poorly fitted or top-dose-only effect, or another doubt; inactive = no such curve, though single readings can be large; an effect the other way counts as inactive or inconclusive.

Test [1] has as its target Cellular tumor antigen p53 (Homo sapiens) (UniProt P04637). Briefly: Primary qHTS for small molecule compounds that upregulate eGFP-tagged delta133p53alpha (in N-terminal) cells. (AID 2060322).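 For activation: series mostly up to about 56 µM; 0% = DMSO vehicle and 100% = reference activator.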 Note: nearly all actives have a fitted effect of over 75% in size. Note: potency is the fitted concentration of half-maximal effect. The note with it: NCI-H358 eGFP-delta133p53alpha fluorescence, 24 h; activation: stronger effect = higher value. In a few lines:
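NCI-H358 cells pre-induced 24 h with 10 ng/ml doxycycline to express N-terminal eGFP-delta133p53alpha, then dosed 24 h at 37C without doxycycline; fixed, Hoechst-stained, GFP intensity by laser scanning cytometry, normalized to DMSO (0%) and 57.5 uM 5-azacytidine (100%).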
On the technique in general: qHTS replaces the single test concentration by a dilution series.

The target in test [2] is Aldehyde dehydrogenase, mitochondrial (Homo sapiens) (UniProt P05091). The test is described as follows: qHTS for Inhibitors of the Aldehyde Dehydrogenase Family (ALDH2) Primary screen (AID 2061308).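 Note: plate controls were vehicle for no effect and reference inhibitor for full effect; nearly all actives have a fitted effect of over 55% in size.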
Test [3] concerns the target Retinaldehyde dehydrogenase 3 (Homo sapiens) (UniProt P47895). Briefly: qHTS for Inhibitors of the Aldehyde Dehydrogenase Family (ALDH1A3) Primary screen (AID 2061315).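 Note: plate controls were DMSO vehicle for no effect and reference inhibitor for full effect.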

Sequence of Cellular tumor antigen p53 (Homo sapiens) (P04637 whole entry, looked up): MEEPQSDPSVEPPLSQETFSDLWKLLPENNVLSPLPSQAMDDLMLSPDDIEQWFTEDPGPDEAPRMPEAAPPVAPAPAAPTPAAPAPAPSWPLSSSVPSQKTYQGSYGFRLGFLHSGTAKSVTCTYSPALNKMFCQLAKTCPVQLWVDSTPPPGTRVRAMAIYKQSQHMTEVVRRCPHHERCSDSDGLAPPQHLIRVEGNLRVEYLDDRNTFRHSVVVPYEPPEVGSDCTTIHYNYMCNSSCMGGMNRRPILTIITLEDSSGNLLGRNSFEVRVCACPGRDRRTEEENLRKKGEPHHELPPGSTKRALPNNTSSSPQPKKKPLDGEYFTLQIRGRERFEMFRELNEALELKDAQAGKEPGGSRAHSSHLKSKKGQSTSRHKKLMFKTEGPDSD

As for `C/C=C1\[C@H](O[C@@H]2O[C@H](CO)[C@@H](O)[C@H](O)[C@H]2O)OC=C(C(=O)OC)[C@H]1CC(=O)O`, the activation in test [1] is 3.82%. The Potency result in test [2] and in test [3] was “inactive” throughout.
Take `CC(C)(O)/C=C1/C(=O)C(C)(C)C(=O)C(C)(C)C1(O)O[C@@H]1O[C@H](COC(=O)c2cc(O)c(O)c(O)c2)[C@@H](O)[C@H](O)[C@H]1O` (stereo not given in full): the activation in test [1] is 0.763%. Besides, the Potency result in test [2] and in test [3] was “inactive” each time.
Regarding `C1CCN2CC3C[C@@H](CN4CCCC[C@@H]34)[C@H]2C1`, in test [1], the activation is -23.2%. The Potency entry in test [2] and in test [3] was “inactive” in each case.
Regarding `COC(=O)c1cc(Br)cnc1N1CCC(NC2CCCCC2)C(O)C1` (stereo not given), in test [1], the activation is -10.3%. For the same compound, the Potency entry in test [2] and in test [3] was “inactive” throughout.
With `C=C1CC/C=C(/C(=O)O)CCC2C1CC2(C)C` (stereo not given), the activation in test [1] was -4.58%. Moreover, the Potency entry in test [2] and in test [3] was “inactive” each time.
In the case of `CC(=O)OC1CCC2(C)C(CCC3(C)C2CC=C2C4C(C)C(C)CCC4(C)CCC23C)C1(C)C(=O)O` (stereo not given), the activation in test [1] was -6.11%. The Potency result in test [2] and in test [3] was “inactive” each time.
On to `CC1CCC2(C)C(CC(O)C(O)C23CO3)C1(C)CCC1=CC(O)OC1=O` (stereo not given), for which, in test [1], the activation was -2.29%. The Potency result in test [2] and in test [3] was “inactive” each time.
With `C=C1C(=O)O[C@@H]2[C@H]1CCC(C)=C(CCC(=O)O)[C@@]2(C)O`, the activation in test [1] is -18.3%. Moreover, the Potency entry in test [2] and in test [3] was “inactive” each time.
For the compound `CC(C)(C)Nc1nc2cc(Cl)c(Cl)cc2nc1S(C)(=O)=O`, in test [1], the Potency was 3.38 µM (active). Further, the Potency result in test [2] and in test [3] was “inactive” each time.
As to `CCCCS(=O)(=O)Nc1ncnc(OCCOc2ncc(Br)cn2)c1-c1ccc(Br)cc1`, the activation in test [1] was -20.3%. Besides, the Potency result in test [2] and in test [3] was “inactive” throughout.
Consider `CC1C(=O)OCC2=CCN3CCC(OC(=O)C(C)(O)C1(C)O)C23` (stereo not given), for which the activation in test [1] is -5.36%. Moreover, the Potency result in test [2] and in test [3] was “inactive” each time.
`CC(=O)O[C@@H]1C[C@@H](C)[C@](O)(CCC2=CC(=O)OC2)[C@@]2(C)CCCC(C)(C)C12` (stereo not given in full): in test [1], the activation was -29.8%. Moreover, the Potency entry in test [2] and in test [3] was “inactive” in each case.
As to `C=C1CC2C(C)(CCC(=O)O)C(C(C)(C)O)CCC2(C)C2(C(=O)OC)C(=O)C(C)(O)C(=O)C12C` (stereo not given), the activation in test [1] is -21.4%. Moreover, the Potency entry in test [2] and in test [3] was “inactive” in each case.
Turning to `C[C@@H]1CC[C@@]23CC[C@]4(C)[C@@](C=CC5[C@@]6(C)CC[C@H](O)C(C)(C)C6CC[C@]54C)(OC2=O)C3[C@H]1C` (stereo not given in full), the activation in test [1] was 12.2%. For the same compound, the Potency entry in test [2] and in test [3] was “inactive” throughout.
With `COC(=O)C1=C[C@@H](O)[C@@H](O)[C@H](O[C@@H]2O[C@H](CO)[C@@H](O)[C@H](O)[C@H]2OC(=O)/C=C/c2ccccc2)C1`, in test [1], the activation is -26%. The Potency entry in test [2] and in test [3] was “inactive” in each case.
Turning to `CC1(CO)CCCC2(C)C3COC(=O)C3=CC(O)C12` (stereo not given), in test [1], the activation was -8.04%. Also, the Potency entry in test [2] and in test [3] was “inactive” throughout.
Turning to `CC1=CCC[C@@H]2[C@](CCc3ccoc3)(C(=O)O)[C@H](C)CC[C@@]12C`, the activation in test [1] is -28.2%. The Potency entry in test [2] and in test [3] was “inactive” each time.
On to `COc1c(C)c(OCC(O)C(C)(C)O)cc2c1COC2=O` (stereo not given), for which the activation in test [1] was 5.34%. Further, the Potency entry in test [2] and in test [3] was “inactive” in each case.
On to `CC(=O)O[C@@H]1C[C@@]2(C)C(CC[C@]3(C)C2CC=C2C4CC(C)(C)CC[C@]4(C(=O)O)CC[C@]23C)C(C)(C)[C@H]1O` (stereo not given in full), for which the activation in test [1] is 13.4%. Moreover, the Potency entry in test [2] and in test [3] was “inactive” each time.
As to `C/C=C(\C)C(=O)O[C@@H]1[C@@H](C)[C@]2(O)[C@@H]3C=C(C)C(=O)[C@H]3CC(CO)=C[C@H]2C2C(C)(C)[C@@]21OC(=O)C(C)CC` (stereo not given in full), in test [1], the activation is -1.79%. Moreover, the Potency result in test [2] and in test [3] was “inactive” throughout.
For `COC1CC(O[C@H]2CC[C@@]3(C)C(CCC4C3[C@H](OC(C)=O)[C@@H](OC(=O)/C=C/c3ccccc3)[C@]3(C)C(C(C)=O)CC[C@]43O)C2)OC(C)C1OC1CC(OC)C(OC2CC(OC)C(OC3OC(C)C(OC4OC(CO)C(O)C(O)C4O)C(OC)C3O)C(C)O2)C(C)O1` (stereo not given in full), in test [1], the activation was -13%. In addition, the activity change, negative = inhibition in test [2] is 6.42% [at 11.2 µM]; in test [3], 5.71% [at 11.2 µM].
As for `COc1cc(-c2nc(N[C@H](CO)Cc3ccccc3)ccc2C(=O)NCCOc2ccccc2)cc(OC)c1OC`, in test [1], the activation was -11.9%. Also, the Potency result in test [2] and in test [3] was “inactive” in each case.
For `C[C@@H]1O[C@@H](O[C@H]2[C@H](O[C@H]3[C@H](O[C@H]4CC[C@@]5(CO)C(CC[C@]6(C)C5CC=C5C7CC(C)(C)C[C@@H](O)[C@]7(C)CC[C@]56C)C4(C)C)O[C@H](C(=O)O)[C@@H](O)[C@@H]3O)OC[C@@H](O)[C@@H]2O)[C@H](O)[C@H](O)[C@H]1O` (stereo not given in full), the activation in test [1] was -15.3%. For the same compound, the Potency result in test [2] and in test [3] was “inactive” throughout.
As to `CC(=O)NCCCCn1c2c(c3ccccc31)C(=O)NCC2`, in test [1], the activation was -13.4%. The Potency entry in test [2] and in test [3] was “inactive” throughout.
As for `CC1=CCC[C@@H]2[C@@](C)(CCc3ccoc3)[C@H](C(=O)O)CC[C@@]12C`, the activation in test [1] was 14.3%. Besides, the Potency result in test [2] and in test [3] was “inactive” throughout.
